Shown are actives, neighbours in structure and some others; about 3% of the full set was active somewhere.
LmPK inhibitor – blocks Leishmania mexicana pyruvate kinase activity | AID 1721 | purified LmPK, Kinase-Glo ATP luminescence, 1 h | Potency, µM (top dose mostly 57.5 µM), for inactives: top-dose activity change, negative = inhibition, usual class: inhibitors | 290,000 tested, 0.37% active
Target sequence (Q27686 whole entry, looked up): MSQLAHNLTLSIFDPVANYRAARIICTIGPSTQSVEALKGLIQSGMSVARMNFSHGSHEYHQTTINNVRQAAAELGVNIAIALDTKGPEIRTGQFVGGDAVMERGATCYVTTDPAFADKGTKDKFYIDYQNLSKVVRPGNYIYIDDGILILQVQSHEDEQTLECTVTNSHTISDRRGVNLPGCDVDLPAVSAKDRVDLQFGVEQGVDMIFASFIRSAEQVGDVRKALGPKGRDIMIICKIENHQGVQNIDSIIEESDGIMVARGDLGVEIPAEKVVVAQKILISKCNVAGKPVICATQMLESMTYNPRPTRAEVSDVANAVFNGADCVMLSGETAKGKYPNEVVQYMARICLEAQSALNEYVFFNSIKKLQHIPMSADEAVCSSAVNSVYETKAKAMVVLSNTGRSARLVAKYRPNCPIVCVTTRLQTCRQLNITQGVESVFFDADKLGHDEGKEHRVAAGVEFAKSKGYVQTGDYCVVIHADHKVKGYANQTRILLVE
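Pyruvate kinase activity monitored as ATP production (luciferase luminescence). Conditions: 0.1 nM enzyme, 0.5 mM PEP, 0.1 mM ADP, 1 h, RT; normalized against uninhibited and no-enzyme wells.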
Tb PYK inh – T. brucei pyruvate kinase inhibition | TbPYK enzyme, Kinase-Glo Plus ATP luminescence, 45 min | Potency, µM (top dose mostly 76.8 µM), for the others: at the highest dose activity, negative = inhibition, usual class: inhibitors | 410,000 tested, 0.12% active; also: nearly all actives have a fitted effect of over 50% in size
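Assay buffer: 50 mM TEA pH 7.2, 100 mM KCl, 10 mM MgCl2, 0.05% BSA, 0.01% Tween-20. Pyruvate kinase from T. brucei plus substrate met compound, then ADP (130 uM final). Luminescence was read post 45 min RT.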
Sm TGR block – S. mansoni TGR enzyme inhibition | purified TGR, DTNB reduction, TNB absorbance 405 nm | Potency, µM (highest dose often 114 µM), without a hit: at the highest dose activity change, negative = inhibition, usual class: inhibitors | 360,000 tested, 3% active | AID 485364; also: nearly all actives have a fitted effect of over 60% in size
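Kinetic colorimetric format: TGR-catalysed, NADPH-driven DTNB reduction monitored via TNB absorbance. Enzyme dispensed at 20 nM; compound exposure 15 min at room temperature before reaction start.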
RE007 growth inh – less growth of the S. pombe RE007 Vpr strain; Potency, µM (doses to about 92.2 µM), inactives show at the top dose activity change, negative = less growth, hits mostly inhibitors; S. pombe RE007 Vpr strain, BacTiter-Glo ATP luminescence, 24 h; AID 651644; 360,000 tested, 0.21% active; active = well fitted falling curve with a large enough effect; inconclusive = small, poorly fitted or top-dose-only effect; inactive = no such curve, though single readings can be large or run the other way; also: nearly all actives have a fitted effect of over 50% in size
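Fission yeast RE007 carrying one integrated HIV-1 vpr copy, seeded at OD 0.01 in PMG+AL medium with 23 nL pinned compound. Grown 24 h at 30 degrees; viability read by BacTiter-Glo luminescence after 5 min.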
An asterisk follows results filed as active; ? = inconclusive; / = not tested or not shown; [ ] = remark or other dose. Unless noted, calls follow the shape of the dose curve; as a rule, active = well fitted curve in the direction sought with a large enough effect; inconclusive = small, poorly fitted or top-dose-only effect, or another doubt; inactive = no such curve, though single readings can be large; an effect the other way counts as inactive or inconclusive. % is scaled to controls: 0 for no effect and ±100 for the full control effect; potency is read from the fitted curve at half-maximal effect.

SMILES	LmPK inhibitor	Tb PYK inh	Sm TGR block	RE007 growth inh
CCOc1cc(/C=C2\CN(C)C/C(=C\c3ccc(O)c(OCC)c3)C2=O)ccc1O	-7%	-10%	13µM*	-7%
Cc1ccn2c(Nc3ccc4c(c3)OCO4)c(-c3ccc(C)o3)nc2c1	/	-17%	-30%	/
CCOC(=O)c1ccc2c(c1)N(Cc1ccc(F)cc1Cl)C(=O)c1ccccc1S2(=O)=O	/	1%	-10%	/
COc1cccc(CNC(=O)c2cccc(-n3c(C)nc4cccnc43)c2)c1OC	/	-1%[15.4 µM]	5%	/
CC(C)(C)NC(=O)[C@H]1CC[C@H]2[C@@H]3CC=C4C=C(C(=O)O)CC[C@@]4(C)[C@H]3CC[C@]12C	/	0%	/	/
CCOC(=O)C1CCN(/C=C2/C(=O)NC(=O)N(c3cccc(C)c3C)C2=O)CC1	0%	2%	8.9µM*	-2%
Cc1ccc(C(=O)NCc2ccco2)cc1S(=O)(=O)N1CCCC1	-7%	-8%	40µM*	-7%
Cc1cccc(N2C(=O)CS(=O)(=O)C23C(=O)N(Cc2c(F)cccc2Cl)c2ccccc23)c1 (stereo not given)	/	-7%	0%	/
O=C(CS(=O)(=O)c1cccc2nsnc12)N1CCN(c2cccc(C(F)(F)F)c2)CC1	/	-2%	5%	/
c1ccc(-c2nc3ccccc3s2)nc1	11µM*	-4%	-9%	-17%
CCOc1ccccc1NC(=O)c1ccc([N+](=O)[O-])cc1	1%	/	-1%	/
CCOC(=O)NC1(Nc2ccc(Cl)cn2)Oc2ccccc2O1	0%	/	7.1µM*	/
CCc1ccc(NC(=O)CN(c2ccc(C)cc2)S(=O)(=O)c2cccs2)cc1	/	1%	-1%	/
Cc1cccc(NC(=O)Cn2c(=O)n(Cc3ccccc3)c(=O)c3oc4ccccc4c32)c1C	/	3%	5%	/
O=C(c1cccc(F)c1)N1CCC[C@@]2(CCN(Cc3nccs3)C2)C1	/	0%	/	/
COc1ccc2c(c1)c1c(c(=O)n(-c3ccccc3C)c(=O)n1CC(N)=O)n2C	/	-6%	2%	/
Brc1ccc(-c2nc3ccccc3s2)s1	28µM*	3%	-24%	?
Cc1cc(C(=O)OCC(=O)NC(C)c2ccccc2)c(C)o1 (stereo not given)	0%	4%	69%	2%
O=C(CCS(=O)(=O)c1ccccc1)N1CCCc2ccccc21	2%	0%	40µM*	-10%
CC(=O)N1CCN(CCN=CC2=C(O)CC(c3cccs3)CC2=O)CC1 (stereo not given)	-1%	-7%	45µM*	1%
CCCC(O)(CCC)C(=O)NN(C(=O)OC)c1ccccc1	-3%	3%	46%	1%
CCCCOc1ccc(Nc2cc(Cl)ccc2C(=O)O)cn1	?	7%	-16%	28µM*
NC(=O)C1CCN(CCS(=O)(=O)c2ccc(Cl)cc2)CC1	0%	1%	45µM*	-6%
CC1C/C(=C/c2ccco2)C(=O)/C(=C/c2ccco2)C1 (stereo not given)	9%	/	1.4µM*	/
NN/C(=C\[N+](=O)[O-])Nc1ccc(Cl)cc1	-3%	-6%	2.8µM*	-29%
SMILES	LmPK inhibitor	Tb PYK inh	Sm TGR block	RE007 growth inh
O=C(O)CCc1ccc(-c2ccc(Cl)cc2)n1CC(=O)O	14%	3%	45µM*	-2%
CCOC(=O)c1ccc2c(c1)C1C=CCC1C(C(=O)O)N2 (stereo not given)	-2%	/	7.9µM*	/
Cc1ccc(CNC(=O)Nc2ccccc2)n1C	3%	-3%	28µM*	-2%
CCCn1c(CCC(=O)O)ccc1-c1ccc(OC)cc1	5%	0%	40µM*	3%
CC(=O)OCC1(C)CN(c2ccccc2)N(C(C)=O)C1=O (stereo not given)	-7%	-2%	0%	-6%
COc1ccc(C2C(O)C(c3c[nH]c4ccccc34)=NN2C(=O)CCl)cc1 (stereo not given)	2%	-7%	8.9µM*	3%
Cc1cc(-c2ccco2)n2c(nc3ccccc32)c1C#N	4%	-21%	50µM*	22%
COc1ccc(-c2ccc(CCC(=O)O)n2NC(N)=O)cc1	5%	-7%	45µM*	3%
CC1(c2ccccc2)CC(c2ccccc2)=Nc2ccccc2N1 (stereo not given)	3%	-7%	?	-8%
Oc1cccc(/C=N/Nc2nn3cnnc3c3ccccc23)c1	14µM*	2%	-7%	-9%
NC(=O)Nn1c(CCC(=O)O)ccc1-c1ccc(Br)cc1	-3%	-2%	14µM*	-4%
CCOC(=O)C1CCN(/C=C2/C(=O)NC(=S)N(c3cccc(OC)c3)C2=O)CC1	-2%	-10%	25%	9%
CCCCCn1nc(C(=O)N(CC)c2c(N)n(CCCC)c(=O)[nH]c2=O)c2ccccc2c1=O	/	1%	/	-3%
Cc1ccc(N(Cc2ccccc2)C(=O)CSC(C)C(=O)Nc2cc(C)on2)cc1 (stereo not given)	/	-1%	/	15%
O=C(Nc1ccc(F)cc1)c1ccc(Cn2nc(N3CCN(c4ccccc4)CC3)ccc2=O)o1	/	-9%	23%	/
COc1cc(CNC(=O)C2CCCCN2S(=O)(=O)c2ccc(F)cc2)cc(OC)c1OC (stereo not given)	/	-4%	-1%	/
C=CCNC(=O)Nc1ccc(F)cc1F	1%	1%	10%	1%
CC1=C(CC(=O)O)c2cc(F)ccc2/C1=C/c1ccc(S(C)=O)cc1 (stereo not given)	0%	-3%	20µM*	2%[18.4 µM]
O=C(c1ccco1)N1CCN(C(=O)c2ccc(CS(=O)c3ccc(Cl)cc3)o2)CC1 (stereo not given)	-10%	-4%	40µM*	-2%
CCSC1=NC2(CCCCC2)Nc2sc3c(c21)CCCC3	24%	-24%	56µM*	40µM*
CCc1c(C)c2cc3c(c(C)c2oc1=O)OCN(CCc1ccccc1F)C3	/	-6%	?	/
COC(=O)[C@@H]1[C@@H]2C[C@H]3c4[nH]c5cc(OC)ccc5c4CCN3C[C@@H]2C[C@H](OC(=O)/C=C\c2cc(OC)c(OC)c(OC)c2)[C@H]1OC	/	-4%[33.2 µM]	/	/
CC(=O)OCCN(C)c1cc(SC(C)C)c2nonc2c1[N+](=O)[O-]	-8%	-14%	0.71µM*	1%
COc1ccc2c(CC#N)c[nH]c2c1	6%	2%	50µM*	-9%
CCCc1nc2sc3c(=O)[nH]cnc3c2c2c1CCCC2	-1%	/	-1%	/
CCCC[C@@H](CC)COC(=O)C[C@H](C(=O)OC[C@H](CC)CCCC)S(=O)(=O)O	/	-7%	/	/
Cc1ccc(-n2sc3ccccc3c2=O)cc1S(=O)(=O)N1CCCCC1	-3%	4µM*	-20%	16µM*
O=C(C=Cc1ccccc1O)c1ccccc1O	/	5%	/	35µM*
CCc1ccc2occ(CC(=O)Nc3sc4c(c3C(=O)OC)CCC4)c2c1	/	3%	2%	/

Screening results: PubChem, National Center for Advancing Translational Sciences (NCATS)
